High-throughput results (PubChem BioAssay)
VACV E9 pol inh: vaccinia E9 polymerase processive synthesis inhibition; in vitro processive DNA synthesis, absorbance read-out; stronger effect = lower value; normalized absorbance, % (no concentration beside the values); 46,000 compounds, 0.94% hits; in the data active = normalized absorbance mostly below about 85%, no sharp cut-off; inactive = mostly above about 86%
Numbers without * were called inactive; ! = not active in a repeat. The full list was thinned out, with hits kept by preference.

SMILES	VACV E9 pol inh
Cc1cccc(NC(=O)CSc2nnc(CCC(=O)O)c(=O)n2N)c1	99
O=C(Nc1cccc(C(F)(F)F)c1)C(F)(F)F	88
Oc1ccc(-c2cnc3ccncc3n2)cc1	100
Cc1cc(NCc2ccco2)c2ccccc2n1	100
COc1ccc2cc3cc(C(=O)NCCN4CCN(c5ccccc5F)CC4)oc3nc2c1	96
COC(CNC(=O)c1cc(Sc2nnc(C)s2)nc2ccccc12)OC	93
COc1ccc(C(=O)CSc2nnc(-c3ccco3)c(-c3ccco3)n2)cc1	68*
Cc1ccc(-c2nnc(SC(=O)OCc3ccccc3)o2)cc1	100
CCOC(=O)CCC(=O)O[C@H]1[C@H](O[C@@H]2[C@@H](C)[C@H](O[C@H]3C[C@@](C)(OC)[C@@H](O)[C@H](C)O3)[C@@H](C)C(=O)O[C@H](CC)[C@@](C)(O)[C@H](O)[C@@H](C)C(=O)[C@H](C)C[C@@]2(C)O)O[C@H](C)C[C@@H]1N(C)C	98
O=C(O)C1Nc2ccccc2C2C=CCC12 (stereo not drawn)	9.8*
O=C1CC(=Nc2ccc(F)cc2)NN1	97
CC(C)Cn1c2ccccc2c2ccccc21	98
COc1ccc2c(C#N)c3ccccn3c2c1	72*
CC(=O)NC1C(=O)N(Cc2ccccc2)c2ccccc21 (stereo not drawn)	98
CCCCN(Cc1ccco1)C(=O)c1cc2c(=O)oc3ccc(C)cc3c2s1	102
CCOc1ccc(-c2nc(CSCC(=O)N3CCOCC3)c(C)o2)cc1	103
CCN(Cc1ccccc1)C(C)=O	99
N=C1c2ccccc2CN1c1ccc2c(c1)OCCO2	104
Cc1ccc(NCC(O)Cn2c3ccccc3c3ccccc32)cc1 (stereo not drawn)	100
Cc1cc(Nc2ccccc2)n(C(C)(C)C)n1	95
c1ccc2c(c1)-c1ccccc1C2C1CCNCC1	95
CN(CC(O)Cn1c2ccccc2c2ccccc21)S(=O)(=O)c1ccc(Cl)cc1 (stereo not drawn)	100
CCc1nnc(NC(=O)c2noc3c2COc2ccc(C)cc2-3)s1	98
CN(C)Cc1c2ccccc2cc2ccccc12	47*
CC[C@@H]1[C@H]2CCCCN3[C@H]2[C@H](C[C@H]3[C@@H]2C[C@H](C)C(=O)O2)[C@@H]2[C@H]1OC(=O)[C@H]2C	98
SMILES	VACV E9 pol inh
Cc1ccc(C)c(CN(C2=NC3CS(=O)(=O)CC3S2)c2cccc(Cl)c2)c1 (stereo not drawn)	89
CCOc1ccc2c(c1)C1C=CCC1C(c1ccc(C(=O)OC)cc1)N2 (stereo not drawn)	105
Clc1ccc(C=NCc2ccc(-c3cccs3)s2)cc1	99
N#CC1=C(N=Cc2c(O)ccc3ccccc23)CCC1	99
COc1ccc2c3c([nH]c2c1)C(C)=NCC3	100
Cc1ccc(NC(=O)CSC2=NCCS2)c(C)c1	101
Cc1cc(C)c2oc(-c3ccc(N)cc3O)nc2c1	100
Cc1c(C)n(CC(O)CNC2CCCCC2)c2ccccc12 (stereo not drawn)	100
Cc1ccc2c(c1)C1CN(C)CCC1N2Sc1ccc(Cl)cc1 (stereo not drawn)	95
CCOC(=O)c1cc(-c2ccnn2C(=O)c2ccccc2)on1	96
O=C(Nc1ncn[nH]1)c1ccccc1O	94
Cc1c(C(=O)O)oc2ccccc12	100
O=C(O)CNC(=O)C1CCCCC1	103
N#CSCC(=O)n1c2ccccc2c2ccccc21	100
Cc1cc(C)nc(N2Cc3ccccc3C2=N)n1	69*
O=C(O)c1cccnc1Nc1ccccc1	98
COc1ccc2nc(C)cc(SCC(=O)c3ccc(Cl)cc3)c2c1	98
OC(CNCCc1ccccc1)Cn1nnnc1-c1ccccc1 (stereo not drawn)	108
CC(C)CN(CC(C)C)C(=O)CCn1c(=O)oc2ccccc21	103
O=C(CC(=O)N1CCc2ccccc2C1)N1CCc2ccccc2C1	89
COC(=O)c1ccc2nc(NC(=O)C(C)C)sc2c1	101
c1ccc2nc3c(nc2c1)c1ccccc1n3CCN1CCOCC1	65*
CCn1c2ccccc2c2cc(/C=N/n3cnnc3)ccc21	61*
Cc1cc2c(C(C)C)c(O)c(O)c(C=O)c2c(O)c1-c1c(C)cc2c(C(C)C)c(O)c(O)c(C=O)c2c1O	18*
S=c1[nH]c2ccccc2n1Cc1ccccc1	78*
SMILES	VACV E9 pol inh
CCS(=O)CCSc1nc(-c2ccc(Br)cc2)cc(-c2ccccc2)c1C#N (stereo not drawn)	99
c1ccc2cc3c(Nc4ccc(N5CCOCC5)cc4)ccnc3cc2c1	67*
Cc1ccc(CN2COc3c(Cl)cc4c(C)c(C)c(=O)oc4c3C2)cc1	69*
O=C(O)c1oc2ccc(Br)cc2c1-n1cccc1	67*
O=C(/C=C/c1ccc(-c2cccs2)s1)N1CCSCC1	95
COC(=O)CSC1=C(C#N)C(=O)NC(/C=C/c2ccccc2)S1 (stereo not drawn)	94
CC(C)C(=O)Nc1nnc(SCC(=O)N2CCCc3ccccc32)s1	101
